Rows were chosen to be rich in hits. Some 1.6% of all compounds tested hit in one or more screens of this group.
KCNQ2 inh – KCNQ2 (rat) channel inhibition | O88943 | CHO-K1 KCNQ2, FluxOR thallium flux, 20 min; stronger effect = lower value | B-score at 10 µM | 310,000 tested, 1.1% active | AID 2156;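 active = fluorescence ratio B-score at most minus 3 library SDs, with starting brightness B-score within 2 library SDs, cut at about -5.5 in these data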
KCNQ2 enhance – potentiators of rat KCNQ2 potassium channel | CHO-K1 KCNQ2, FluxOR thallium flux fluorescence; stronger effect = higher value | B-score at 10 µM | 310,000 tested, 0.54% active | AID 2239;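 active = fluorescence ratio B-score at least 3 SD of library B-scores, with initial fluorescence B-score within 3 of them, cut at about 5.3 in these data; same plate scores as AID 2156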;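 also: B-score of peak minus minimum over baseline fluorescence ratio after K+ and Tl+ stimulus; positive B-score means potentiation of KCNQ2 with more thallium influx and brighter signal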
KCNQ2 inh conf – rat KCNQ2 channel inhibition, confirmatory screen; shares compounds with KCNQ2 inh; AID 493025; activity change, negative = inhibition, % at 10 µM; 1,000 tested, 57% active; KCNQ2-expressing cells, thallium flux; stronger effect = lower value;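 also: 0% = vehicle wells and values are ratio percent relative to vehicle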
KCNQ1 spec – KCNQ2 inhibitor that also affects human KCNQ1 channel; AID 493026; shares compounds with KCNQ2 inh; activity change, negative = inhibition, % at 10 µM; 1,000 tested, 15% active; KCNQ1-expressing cells, FluxOR thallium flux fluorescence; stronger effect = lower value;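 active = activity change at least 3 SD of negative controls below their mean in both duplicate wells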;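 also: CHO cells stably transfected with KCNQ1 and depolarized by potassium stimulus; peak minus minimum fluorescence over baseline after thallium addition; 0% = vehicle negative control and -100% = blank without thallium stimulus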
Target sequence (P51787 whole entry, looked up): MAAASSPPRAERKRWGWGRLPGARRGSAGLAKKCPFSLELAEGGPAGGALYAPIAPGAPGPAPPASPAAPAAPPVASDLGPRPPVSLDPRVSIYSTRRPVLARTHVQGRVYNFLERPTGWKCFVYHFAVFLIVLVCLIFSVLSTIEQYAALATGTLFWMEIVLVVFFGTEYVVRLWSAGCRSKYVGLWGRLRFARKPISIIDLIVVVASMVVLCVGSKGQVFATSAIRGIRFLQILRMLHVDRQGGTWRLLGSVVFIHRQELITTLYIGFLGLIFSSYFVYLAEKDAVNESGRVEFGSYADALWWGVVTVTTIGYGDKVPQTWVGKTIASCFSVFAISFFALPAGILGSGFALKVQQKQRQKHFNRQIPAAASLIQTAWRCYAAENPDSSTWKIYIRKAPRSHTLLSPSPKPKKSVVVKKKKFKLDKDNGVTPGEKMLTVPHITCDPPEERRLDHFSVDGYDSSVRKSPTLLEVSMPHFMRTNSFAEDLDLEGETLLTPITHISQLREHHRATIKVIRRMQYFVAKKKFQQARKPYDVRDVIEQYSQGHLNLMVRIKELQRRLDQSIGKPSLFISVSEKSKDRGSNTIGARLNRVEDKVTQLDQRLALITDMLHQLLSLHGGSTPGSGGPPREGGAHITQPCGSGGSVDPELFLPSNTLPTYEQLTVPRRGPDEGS
CHO Tl ctr – activity in parental CHO cells lacking KCNQ2 | shares compounds with KCNQ2 inh | thallium flux counter-screen; stronger effect = lower value | activity change, % at 10 µM | 1,000 tested, 14% active;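 also: 0% = vehicle negative controls with stimulus buffer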
KCNQ2 patch conf – rat KCNQ2 inhibition confirmed by electrophysiology. shares compounds with KCNQ2 inh. KCNQ2-expressing cells, automated patch clamp current. calls only at 10 µM. 550 tested, 49% active. AID 588531
An asterisk follows results filed as active; i = inactive; . = no result given; + = active, no number. Unless noted, no rule for the calls is given here.

SMILES | KCNQ2 inh | KCNQ2 enhance | KCNQ2 inh conf | KCNQ1 spec | CHO Tl ctr | others
CCCn1c(=O)c(C(=O)NC(C)c2ccccc2)c(O)c2ccccc21 (configuration not stated) | -11* | -11 | i | i | i
COCCCNC(=O)C(=O)C1C(=O)Nc2ccccc21 (configuration not stated) | i | 0.5 | . | . | .
CC(NC(=O)c1cc(S(=O)(=O)N2CCOCC2)ccc1N1CCCC1)c1ccc(Cl)c(Cl)c1 (configuration not stated) | i | . | . | . | .
N=C1S/C(=C\c2ccco2)C(=O)N1c1nccs1 | i | 9.1* | . | . | .
CC1=C(C)CC(C(=O)NNC(=O)c2csc(C)c2C)C(C(=O)O)C1 (configuration not stated) | i | . | . | . | .
COc1ccccc1CC(=O)NC1CCCc2ccccc21 (configuration not stated) | -7.1* | -7.1 | -24%* | i | i | KCNQ2 patch conf=+
COc1ccc(NC(=O)CN2C(=O)COc3ccccc32)cc1OC | i | 0.6 | . | . | .
CC(NS(=O)(=O)c1ccc2c(c1)OCCO2)c1ccccc1 (configuration not stated) | i | 0.93 | . | . | .
CCOc1ccccc1C(C(=O)NC1CCCCC1)N(C(=O)c1csnn1)C1CC1 (configuration not stated) | i | 1.6 | . | . | .
COc1ccc(Cl)cc1NC(=S)NCCc1ccc(F)cc1 | -8.7* | -8.7 | -36%* | -34%* | -30%* | KCNQ2 patch conf=+
O=[N+]([O-])c1ccc(O)c(Nc2c([N+](=O)[O-])ccc3nonc23)c1 | i | 0.17 | . | . | .
Cn1c(CSCc2ccc(F)cc2)nnc1SCC(=O)Nc1cccc(C(=O)O)c1 | i | 0.11 | . | . | .
COCc1cc(S(=O)c2ccc(Cl)cc2)nc(C)n1 (configuration not stated) | i | 0.02 | . | . | .
CCc1cccc2c(C(=O)C(F)(F)F)cn(CC(=O)N3CCOCC3)c12 | i | . | . | . | .
COc1ccc(C(CNC(=O)Cc2cccs2)N(C)C)cc1 (configuration not stated) | i | . | . | . | .
Nc1cc(Cl)ccc1C(=O)OCC(=O)NC1CCCCC1 | i | . | . | . | .
Clc1ccc(CONc2ncnc3nonc23)c(Cl)c1 | i | 6.9* | . | . | .
COc1ccc(CCNC(=O)C2(C)CCC(=O)N2Cc2ccc(C)cc2)cc1OC (configuration not stated) | i | . | . | . | .
CC(NC(=O)c1ccc(F)cc1Cl)C1CC2CCC1C2 (configuration not stated) | i | . | . | . | .
CCCn1cc(CN2CCC(N3CCC(C(=O)N4CCOCC4)CC3)CC2)c(C)n1 | i | 0.07 | . | . | .
Cc1ccc(NS(=O)(=O)c2cc3c4c(cccc4c2)C(=O)NC3=O)cc1C | i | . | . | . | .
CCOC(=O)c1c(NC(=O)CSc2nnc(-c3cccnc3)n2Cc2ccco2)sc(C)c1C | i | . | . | . | .
Cc1ccccc1-n1nnnc1SC(C)C(=O)NC1CCCc2ccccc21 (configuration not stated) | -8.8* | -8.8 | -37%* | -38%* | -31%* | KCNQ2 patch conf=+
COc1ccc(S(=O)(=O)N2CCCCCC2)cc1C(=O)N(C)Cc1cccs1 | i | 1.4 | . | . | .
CC1=C(C(=O)NCc2ccc3c(c2)OCO3)C2(CCC(C)CC2)OC1=O (configuration not stated) | -9.4* | -9.4 | i | i | i
SMILES | KCNQ2 inh | KCNQ2 enhance | KCNQ2 inh conf | KCNQ1 spec | CHO Tl ctr | others
CCOc1ccc(-c2cnc(NCc3cccc4ccccc34)n2CCOC)cc1 | -9.7* | -9.7 | i | i | i
CCc1cc(/C(Cc2ccc3ccccc3n2)=N\O)c(O)cc1O | -12* | -12 | -35%* | -42%* | -27%* | KCNQ2 patch conf=+
Cc1ccccc1OCC(=O)OCC(=O)NCc1cccs1 | i | . | . | . | .
CCCCn1c(=N)n(CC(O)COc2ccc(C)cc2)c2ccccc21 (configuration not stated) | i | . | . | . | .
CCN(C(=S)NCc1ccccc1)c1ccccc1 | i | 0.54 | . | . | .
Cc1ccc(-n2cccc2C(=O)NS(=O)(=O)c2ccc(C)cc2)cc1 | i | 0.75 | . | . | .
C=C1SC(=Nc2c(C)cccc2Cl)N(C(=O)c2sc3ccccc3c2Cl)C12CCCCC2 | i | . | . | . | .
Cc1ccc(C)c(N2CCN(C(=O)CCCn3ncn4c(cc5occc54)c3=O)CC2)c1 | i | . | . | . | .
COc1cc(CN2CCNC(=O)C2CC(=O)NC2CCC2)cc(OC)c1 (configuration not stated) | i | . | . | . | .
Cc1ccc(CN2CCSc3ccc(C(=O)NC4CCCC4)cc32)cc1 | i | . | . | . | .
OCCNc1ncnc2c1c(-c1ccccc1)c(-c1ccccc1)n2Cc1ccco1 | i | . | . | . | .
CC(Oc1ccc(F)cc1)C(O)CCN(C)C (configuration not stated) | i | 2 | . | . | .
O=P(Cc1ccccc1)(c1ccccc1)c1ccccc1 | i | . | . | . | .
CC(=O)c1ccc(Nc2cc(C)nc3c(C)cccc23)cc1 | i | . | . | . | .
Cc1onc(-c2ccccc2)c1C(=O)Nc1cccc(C#N)c1 | i | . | . | . | .
CC1C/C(=N/Nc2nc3ccccc3[nH]2)CC(C)(C)C1 (configuration not stated) | i | 1.1 | . | . | .
CC(/C=C/c1ccccc1)NC(N)=O (configuration not stated) | i | 0.91 | . | . | .
CCC1C(=O)C(CC)C(c2ccccc2)NC1c1ccccc1 (configuration not stated) | i | . | . | . | .
C=CCn1c(NCc2c[nH]c3ccccc23)nc2ccccc21 | -10* | -10 | -30%* | i | i | KCNQ2 patch conf=+
CCOC(=O)N1CCc2c(sc3c2c(=O)n(Cc2ccccc2)c(=O)n3Cc2ccccc2F)C1 | -12* | -12 | i | i | i
CC(C)n1c2ccccc2c2cc([N+](=O)[O-])ccc21 | i | 0.71 | . | . | .
CC1=NN(C(=O)c2ccc(Cn3nc(C)c([N+](=O)[O-])c3C)cc2)C(O)(C(F)(F)F)C1 (configuration not stated) | i | 2.4 | . | . | .
CCn1c(=O)c(C(=O)NCc2ccc(F)cc2)c(O)c2ccccc21 | -6.7* | -6.7 | i | i | i
O=C(c1cc2ccccc2o1)N(Cc1ccco1)Cc1cccs1 | -12* | -12 | -41%* | -40%* | -32%* | KCNQ2 patch conf=i
O=[N+]([O-])c1ccc(N2CCc3ccccc3C2)cc1 | -7.1* | -7.1 | i | i | i
SMILES | KCNQ2 inh | KCNQ2 enhance | KCNQ2 inh conf | KCNQ1 spec | CHO Tl ctr | others
CC(C(=O)NCc1ccc(Cl)cc1)n1cccc1C(=O)c1ccccc1 (configuration not stated) | i | 0.08 | . | . | .
CN(C)c1ccc(C2Nc3ccccc3C(=O)N2CCCN2CCOCC2)cc1 (configuration not stated) | i | 0.01 | . | . | .
CC(C)(C)n1nnnc1C(c1ccc(C(F)(F)F)cc1)N(Cc1ccccc1)Cc1ccco1 (configuration not stated) | -11* | -11 | -57%* | -58%* | -54%*
COc1ccc(N(CC(=O)NCc2ccco2)C(=O)CNS(=O)(=O)c2ccc(Cl)cc2)cc1 | i | 0.8 | . | . | .
O=C(c1cc(-c2ccccc2)nc2ccccc12)N1CCc2ccccc2C1 | -7.8* | -7.8 | -28%* | i | i | KCNQ2 patch conf=+
O=C(NCCCN1CCCC1=O)c1ccc(NS(=O)(=O)c2cccc([N+](=O)[O-])c2)cc1 | i | 0.71 | . | . | .
Cc1ccccc1NC1=C(C(=O)c2ccccc2)N(C)S(=O)(=O)c2ccccc21 | -8.1* | -8.1 | -29%* | i | i | KCNQ2 patch conf=+
Cc1cc(NC(=O)CSc2nnc(COc3ccccc3)n2Cc2ccco2)no1 | i | 0.85 | . | . | .
C/C=C/c1ccc(OCCN2CCc3ccccc3C2)c(OC)c1 | i | . | . | . | .
COc1cc2c(cc1OC)C(COc1ccc([N+](=O)[O-])cc1)N(C(C)=O)CC2 (configuration not stated) | i | . | . | . | .

Screening data (PubChem)
